Experimental data as given in PubChem BioAssay AID624417 (National Center for Advancing Translational Sciences (NCATS), 2012).
Screen size: about 410,000 compounds; about 6,400 (1.6%) were called active. Where a call stands in place of a potency, no number is given. Roughly 20% stayed inconclusive and do not appear here. This is one part of a sample in which actives are shown more often than they occur. The call rests on the fitted dose curve; in most records, active means well fitted inhibition curve with a large enough effect; inconclusive means small, poorly fitted or top-dose-only effect; inactive means no such curve, though single readings can be large or run the other way.
Further: nearly all actives have a fitted effect of over 55% in size.
Potency means the concentration at half of the fitted maximal effect.

What follows are molecules tested against Glucagon-like peptide 1 receptor (Homo sapiens) (UniProt P43220) (assay: qHTS of GLP-1 Receptor Inverse Agonists (Inhibition Mode)). Conditions: HEK293 GLP-1R CRE-luciferase, luminescence, 24 h, GLP-1R form is constitutively active; series mostly up to 38.3 µM.
Sequence of Glucagon-like peptide 1 receptor (Homo sapiens) (P43220 whole entry, looked up): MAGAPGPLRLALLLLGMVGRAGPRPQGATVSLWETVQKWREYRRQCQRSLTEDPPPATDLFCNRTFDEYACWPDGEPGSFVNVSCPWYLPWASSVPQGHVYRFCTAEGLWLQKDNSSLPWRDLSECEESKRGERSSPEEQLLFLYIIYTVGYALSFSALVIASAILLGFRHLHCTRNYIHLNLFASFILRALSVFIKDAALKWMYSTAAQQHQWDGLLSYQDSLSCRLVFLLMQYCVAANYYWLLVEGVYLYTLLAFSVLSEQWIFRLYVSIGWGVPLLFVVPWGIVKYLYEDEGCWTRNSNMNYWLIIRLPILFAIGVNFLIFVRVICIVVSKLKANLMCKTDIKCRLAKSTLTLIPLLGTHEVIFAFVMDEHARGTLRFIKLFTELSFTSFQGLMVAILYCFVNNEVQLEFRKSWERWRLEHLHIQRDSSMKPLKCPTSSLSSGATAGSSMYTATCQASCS
In short: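 Constitutively active GLP-1R drives a cAMP-responsive luciferase in stably transfected HEK293 cells; test compounds are added after overnight (12 h) attachment and left 24 hr, and signal loss in luminescence marks inhibition.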
With `CCCNC(=O)c1cc(C2CCCCN2C(=O)OC)on1` (stereo not drawn) the Potency was “inactive”.
For `Cc1cccn2c(=O)c3cc(C(=O)NCCN4CCOCC4)c(=N)n(Cc4cccnc4)c3nc12`, the Potency was 3.98 µM (active).
With `CCNC(=S)Nc1cccc(Cl)c1C` the Potency was “inactive”.
For `Oc1ccc(N2CCN(C(=S)NCc3ccccc3)CC2)cc1`, the Potency was “inactive”.
`CCN([C@H](CO)C(C)C)S(=O)(=O)c1ccccc1Br` was tested, and the Potency was “inactive”.
With `COc1cccc(-c2nc3nc(C)cc(C)n3c2NC2CCCCC2)c1` the Potency was “inactive”.
`COC(=O)CNC(=O)c1cc(-c2ccncc2)nc2ccccc12` was tested, and the Potency was “inactive”.
In the case of `Cc1ccc(S(=O)(=O)NN=C2CC(C)(C)CC(=O)C2(C)C)cc1`, the Potency is reported as “inactive”.
In the case of `Cc1ccc(NC(=O)CN2C(=O)C(c3ccc(F)cc3)=NC23CCCCCC3)c(C)c1`, the Potency is reported as “inactive”.
For `COc1ccc2sc(-c3ccc(S(C)(=O)=O)cc3)c(-c3ccc(C(N)=O)cc3)c2c1`, the Potency was “inactive”.
In the case of `COc1nc(NC2CCCCC2)nc(N2CCCCCC2)n1`, the Potency is reported as 5.01 µM (active).
`CCCNC(=O)C1(C)CCN(C(=O)c2ccc(F)cc2Cl)C1` (stereo not drawn) was tested, and the Potency was “inactive”.
For `O=C(COC(=O)CCc1c[nH]c2ccccc12)Nc1cccc(Cl)c1`, the Potency was “inactive”.
For `COC(=O)N/N=C/c1cn(CCCOc2ccc(C)cc2)c2ccccc12`, the Potency was 8.91 µM (active).
`O=C(O)c1ccc(N=NN2CCOCC2)cc1` was tested, and the Potency was “inactive”.
With `O=C(Nc1cccc(C(=O)O)c1)/C(=C\c1ccccc1)NC(=O)c1ccc(Br)o1` the Potency was “inactive”.
`O=C(COc1ccc(Cl)cc1)N(Cc1ccco1)Cc1ccco1` was tested, and the Potency was 10 µM (active).
For `COCCCNC(=O)c1ccc(-c2c(C)noc2C)c2ccoc12`, the Potency was “inactive”.
`CC(=O)Oc1cc2c(C(=O)NCCN3CCOCC3)c(C)oc2c2ccccc12` was tested, and the Potency was 10 µM (active).
For `O=C(COc1ccc(Br)cc1)OCC(=O)c1ccc[nH]1`, the Potency was “inactive”.
In the case of `O=c1cc(CN2CCN(c3cccc(Cl)c3)CC2)c2cc3c(cc2o1)CCCC3`, the Potency is reported as “inactive”.
`CC1Oc2ccccc2N(Cc2cccnc2)C1=O` (stereo not drawn) was tested, and the Potency was “inactive”.
`N#CCCC(C#N)(c1cccnc1)N1CCOCC1` (stereo not drawn) was tested, and the Potency was “inactive”.
For `CCOC(=O)c1cc2sccc2n1Cc1ccc(C#N)cc1`, the Potency was “inactive”.
In the case of `O=C(COC(=O)c1cccc(Cl)c1Cl)NC1CCCCCC1`, the Potency is reported as “inactive”.
For `Nc1ncnc2c1ncn2[C@@H]1O[C@H](C(=O)N2CCCN(Cc3ccccc3F)CC2)[C@@H](O)[C@H]1O`, the Potency was “inactive”.
For `CN(Cc1ccccc1)C(=O)COc1ccccc1`, the Potency was “inactive”.
In the case of `O=C(Nc1ccccc1-c1nc2ccccc2[nH]c1=O)c1cccs1`, the Potency is reported as “inactive”.
`COc1ccc(C2CC(c3ccc(C)cc3)Nc3ncnn32)cc1` (stereo not drawn) was tested, and the Potency was “inactive”.
For `Cc1nc2ccc(NC(=O)C3CCCCC3)cc2s1`, the Potency was “inactive”.
For `Cc1ccccc1-c1nc(CS(=O)(=O)CC(=O)NC(C)c2ccccc2)c(C)o1` (stereo not drawn), the Potency was 4.47 µM (active).
For `O=C(Nc1cccc2cccnc12)c1ccc2sc([C@H]3C[C@H](O)[C@@H](CO)O3)nc2c1`, the Potency was “inactive”.
For `Cc1ccc(C(=O)NC(C)C(c2cccs2)N2CCOCC2)cc1C` (stereo not drawn), the Potency was “inactive”.
For `Cc1onc(-c2ccccc2Cl)c1C(=O)NCCn1ccc2ccccc21`, the Potency was 6.31 µM (active).
With `O=C(Cc1cccs1)N/N=C/c1ccc(OCc2ccccc2)cc1` the Potency was “inactive”.
For `CC(=O)N1Cc2cc(C(=O)NCc3cccc(F)c3)nc(-c3cccc(C4=CCCCC4)c3)c2[C@H]1CCO`, the Potency was “inactive”.
With `O=C(O)c1ccccc1Cc1ccc(F)c2ccccc12` the Potency was “inactive”.
For `COc1cccc(NC(=O)N(Cc2cn(C)c3ccccc23)C2CCCCCC2)c1`, the Potency was 10 µM (active).
In the case of `CCCCCn1nnnc1C1c2ccccc2C(=O)N1Cc1ccco1` (stereo not drawn), the Potency is reported as “inactive”.
With `O=C1NC[C@H](CCCCN2C[C@H](Cc3ccc(O)cc3)N(CCc3ccccc3)C(=O)C2=O)N(CCc2ccccc2)C1=O` the Potency was “inactive”.
In the case of `Cn1nc(-c2ccccc2)c(CSc2cccc(Cl)c2)c1Cl`, the Potency is reported as 10 µM (active).
With `CSCc1nnc(NC(=O)c2ccc(S(=O)(=O)N3CCCCC3C)cc2)o1` (stereo not drawn) the Potency was “inactive”.
In the case of `CC1(C(=O)Nc2cccc3cccnc23)CCN1C(=O)CCC1CCCC1` (stereo not drawn), the Potency is reported as “inactive”.
In the case of `O=C(CC[C@H]1O[C@@H](n2ccc(=O)[nH]c2=O)[C@H](O)[C@@H]1O)N[C@H](Cc1ccccc1)C(=O)NCCCN1CCCC1=O`, the Potency is reported as “inactive”.
`COc1ccc(C(C)(C)C)cc1NC(=O)CN(C)C1=NS(=O)(=O)c2ccccc21` was tested, and the Potency was “inactive”.
For `CCc1ccccc1NC(=O)CCOc1ccccc1`, the Potency was “inactive”.
For `COc1ccc(NC(=O)CN(C)C(=O)c2cc(C)oc2C)cc1`, the Potency was “inactive”.
For `CCCNC(=O)c1cc(C2CCCCN2S(=O)(=O)c2ccc(C#N)cc2)on1` (stereo not drawn), the Potency was “inactive”.
With `O=C(Nc1cc(F)ccc1F)c1ccc2c(=O)n3c(nc2c1)CCC3` the Potency was “inactive”.
For `COc1ccccc1Nc1c2c(nc3ccc(NC(=O)/C=C/c4cc(OC)c(OC)c(OC)c4)cc13)CCCC2`, the Potency was 3.55 µM (active).
`Cc1ccc(NC(=O)Cn2cnc3nc4c(cc3c2=O)CCCC4)cc1Cl` was tested, and the Potency was “inactive”.
In the case of `COc1ccc(C(CNC(=O)COc2ccccc2OC)N2CCCCC2)cc1` (stereo not drawn), the Potency is reported as “inactive”.
`C=CC[C@@H](CC(=O)N[C@H](CO)Cc1ccccc1)C(=O)N[C@H](C)COC(=O)[C@@H](CC=C)Cc1ccc(F)cc1` was tested, and the Potency was “inactive”.
`CC1Cc2ccccc2N1S(=O)(=O)c1cccc(C(=O)OCC(=O)N2CCOCC2)c1` (stereo not drawn) was tested, and the Potency was “inactive”.
In the case of `C[C@@H]1CN([C@@H](C)CO)C(=O)CCCn2nncc2CO[C@@H]1CN(C)S(=O)(=O)c1ccc(-c2ccccc2)cc1`, the Potency is reported as “inactive”.
In the case of `O=C(NCc1cccc(C(F)(F)F)c1)c1ccc2sc(COCCO)nc2c1`, the Potency is reported as “inactive”.
`CCN1CCCC1CNC(=O)c1cc2c(=O)n(C)c3ccccc3c2n1C` (stereo not drawn) was tested, and the Potency was “inactive”.
`CCCOc1ccc(F)cc1-c1cc(C(=O)Nc2ccc(F)cc2)[nH]n1` was tested, and the Potency was “inactive”.
